Screening results as filed in PubChem.
This is a sample that favours compounds with a hit; in the whole collection about 3.1% have one here.
Beta cell apopt – inhibitors of cytokine-induced beta cell apoptosis, primary screen, luminescence | INS-1E cytokine-induced death, ATP luminescence, 48 h; percent of positive-control rescue, neutral wells zero | protection from apoptosis, % (concentration not given with the values) | 300,000 tested, 0.8% active | AID 435005, 2010;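 active means Every replicate reaches about 75%, or at least half do and their mean reaches it too, limit read from the data; inconclusive means At least half of replicates reach the limit but their mean does not; inactive means Under half of replicates reach the limit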;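 further: 0% = cytokine-treated negative control wells and 100% = positive control rescue; higher means more ATP so stronger rescue from cytokine killing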
CSC inhib – cancer stem cell viability inhibitors, primary screen, luminescence; cancer stem cell-like cells viability; inhibition, % at 7.5 µM; 300,000 tested, 1.1% active; AID 2717, 2010; in the data active means inhibition above about 75%; inconclusive means no clear call, values can overlap the other calls; tested in HMLE shEcad cells
PP1 inh – PP1-alpha phosphatase inhibitors, primary screen, counter-screen for PP5 inhibitor project, biochemical, fluorescence, OMFP substrate, single point | purified PP1alpha | inhibition, % at 6.7 µM | 320,000 tested, 0.9% active | AID 2235, 2010;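 active means inhibition above the mean inhibition of all tested compounds plus 3 SD, computed separately for each screening campaign, cut at about 15% in these data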
PP5 primary – PP5 phosphatase inhibitors, primary screen, biochemical, fluorescence; Serine/threonine-protein phosphatase 5 (Homo sapiens), P53041; purified PP5c, OMFP substrate fluorescence; inhibition, % at 6.7 µM; 320,000 tested, 0.18% active;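 active means inhibition above the campaign's mean inhibition across all tested compounds plus 3 SD, cut at about 9.5% in these data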;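 further: 0% = DMSO only and 100% = 100 µM cantharidin control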
Target sequence (P53041 whole entry, looked up): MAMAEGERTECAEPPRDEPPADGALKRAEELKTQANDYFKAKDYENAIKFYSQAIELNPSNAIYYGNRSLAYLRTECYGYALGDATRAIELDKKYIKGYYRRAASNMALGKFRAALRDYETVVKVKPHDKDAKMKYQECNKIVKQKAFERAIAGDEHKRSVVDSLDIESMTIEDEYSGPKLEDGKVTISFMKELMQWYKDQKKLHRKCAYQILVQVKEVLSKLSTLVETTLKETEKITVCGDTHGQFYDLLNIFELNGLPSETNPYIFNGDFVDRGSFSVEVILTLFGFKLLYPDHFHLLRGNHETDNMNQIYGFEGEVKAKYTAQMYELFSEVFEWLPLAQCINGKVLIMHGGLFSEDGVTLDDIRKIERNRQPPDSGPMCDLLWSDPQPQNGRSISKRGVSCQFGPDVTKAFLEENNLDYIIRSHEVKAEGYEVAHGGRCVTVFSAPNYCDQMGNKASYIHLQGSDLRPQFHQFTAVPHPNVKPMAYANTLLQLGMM
SKKanGAS inh – S. pyogenes SKKanGAS growth inhibitors in kanamycin, primary screen, streptokinase expression inhibitor project, SKKanGAS strain, BacTiter-Glo luminescence; inhibition, % at 7.5 µM; AID 1662, 2009; 6 h; 300,000 tested, 1.3% active;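 active means mean replicate score, as percent of positive control median, at least 50; inconclusive means mean below 50 but one replicate at or above 50; inactive means mean and every replicate below 50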;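 further: strain carries kanamycin resistance gene driven by streptokinase promoter and grows in 40 µg/ml kanamycin; loss of luminescence reflects streptokinase promoter inhibition or plain growth inhibition; 0% = median of DMSO wells and 100% = positive control at its reference dose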
The depositor's hits bear a star; ? = inconclusive; / = no result given.

SMILES | Beta cell apopt | CSC inhib | PP1 inh | PP5 primary | SKKanGAS inh
COc1cc(OC)cc(-c2nnc(SCC(=O)N(Cc3ccccc3)C(C)(C)C)o2)c1 | 20.1 | 113.1* | 3.6 | 3.4 | 30.2
CCc1nnc(NC(=O)c2cccc(C(=O)Nc3nnc(CC)s3)n2)s1 | 76.2* | 40.2 | -4.8 | 0.3 | 99.0*
CN(C)CCCN(C(=O)COc1ccc(Cl)cc1)c1nc2cc3c(cc2s1)OCO3 | 113.6* | -3.8 | 3.3 | 4.5 | 5.4
CCOC(=O)c1c(-c2ccc(OC)cc2)csc1NC(=O)CNCc1ccco1 | 4.9 | 69.0 | 4.3 | 1.4 | 7.9
Cc1ccc(S(=O)(=O)NCc2ccccn2)c(C)c1C | / | -16.0 | 3.7 | -0.4 | 2.3
CCn1c(C)c(C)c2cc(C(=O)Nc3cccc(Cl)c3)ccc21 | 3.8 | 80.8* | 4.5 | -2.0 | 7.1
Cc1[nH]c(=O)[nH]c(=O)c1S(=O)(=O)Nc1ccc(Br)cc1F | -5.6 | 5.2 | / | / | 2.8
N#Cc1c2ccc([N+](=O)[O-])cc2[n+]([O-])n1-c1ccccc1 | 101.4* | / | 2.3 | 1.9 | /
N#C/C(=N/Nc1ccc(OC(F)(F)F)cc1)C(N)=S | 88.4* | 62.4 | 5.2 | 6.9 | 114.9*
O=C1c2ccccc2CN1CCSC(=S)N1CCOCC1 | 2.7 | 1.4 | -2.0 | 3.6 | -0.8
CCOC(=O)c1c(-c2ccccc2)csc1NC(=S)N(CC)CC | / | / | / | / | 8.1
COc1ccc(C2(C)NC(=O)N(CC(=O)N(c3ccccc3)C3CCS(=O)(=O)C3)C2=O)cc1 (stereo not given) | 0.1 | / | / | / | /
COc1ccc(CC(=O)NNC(=O)c2c(-c3ccccc3Cl)noc2C)cc1OC | -14.5 | -9.8 | -5.0 | 0.2 | 3.0
O=[N+]([O-])c1cccc(-c2cn3nc(-c4ccccc4)c(-c4ccccc4)nc3n2)c1 | 97.9* | -3.9 | -1.5 | -0.7 | 10.5
Cc1ccc(N2C(=O)CC(N(CCc3ccccc3)C(=S)Nc3ccc(N(C)C)cc3)C2=O)cc1 (stereo not given) | 3.1 | 94.5* | -2.0 | 1.7 | 23.1
Cn1cc(C(c2ccccn2)c2cn(C)c3ccccc23)c2ccccc21 | -3.3 | -8.1 | -2.0 | 1.2 | 15.6
CCC(=O)NC(C)C(c1cccs1)N1CCN(c2ccccc2)CC1 (stereo not given) | / | / | -4.2 | -1.6 | -1.0
O=C(c1ccco1)N1CCN(Cc2nc3ccccc3[nH]2)CC1 | -1.8 | -21.2 | / | / | /
Nc1ccc2c(c1)C(=O)c1ccccc1-2 | 4.8 | -7.3 | -2.0 | 2.9 | -13.2
NC(=O)NC(=O)COC(=O)c1ccc(Cl)c(S(=O)(=O)N(Cc2ccccc2)c2ccc(Cl)cc2)c1 | -13.0 | 85.9* | 3.8 | 1.8 | 26.2
Cc1ccccc1C(=O)Nc1nnc(-c2ccc(F)cc2)o1 | 8.8 | 24.3 | 3.7 | 0.4 | 61.4*
CCCC(c1nnnn1Cc1ccco1)N1CCN(c2ccccc2)CC1 (stereo not given) | -4.5 | -8.6 | -2.5 | 0.3 | 2.7
O=C(N/N=C1/C(=O)c2cccc3cccc1c23)c1ccc(Cl)cc1 | 26.7 | 38.2 | 0.6 | 4.5 | 99.8*
COc1ccc(C(C)=O)cc1COC(=O)Cc1cc(OC)c(OC)c(OC)c1 | -0.3 | -10.2 | -0.7 | 1.3 | 3.0
COc1ccc(C(=O)NC(=S)NNC(=O)c2ccc(C)cc2)cc1 | 7.0 | 19.3 | -1.0 | 2.4 | 83.0*
SMILES | Beta cell apopt | CSC inhib | PP1 inh | PP5 primary | SKKanGAS inh
C[C@H](NC(=O)c1nc[nH]c1C(=O)N[C@@H](CCCCNC(=O)OC(C)(C)C)C(=O)OC(C)(C)C)C(=O)OCc1ccccc1 | 2.2 | 3.0 | 11.3 | 9.1 | 11.9
Cc1ccc(Cn2nnc3c(=O)[nH]c(C4CCN(S(=O)(=O)c5ccc(S(=O)(=O)NC6CC6)cc5)CC4)nc32)cc1 | 4.4 | 5.8 | 16.8* | 5.1 | 28.2
O=C1C=C(Nc2ccc(O)cc2)C(=O)c2ccccc21 | 99.6* | 104.6* | 0.6 | 4.2 | 29.0
CC(=O)C1=C(C)NC(SCC(=O)c2ccc(Cl)c(Cl)c2)=C(C#N)C1c1ccco1 (stereo not given) | 100.2* | 156.7* | 10.6 | 3.4 | 56.1*
NC(=O)COC(=O)c1ccc(Cl)c(S(=O)(=O)N(Cc2ccccc2)c2ccc(Cl)cc2)c1 | -5.5 | 49.7 | 0.3 | 2.7 | 6.2
NCC(O)COCCC12CC3CC(CC(C3)C1)C2 (stereo not given) | -1.6 | -12.5 | -2.7 | -1.5 | 5.3
O=c1cc(N2CCN(c3ccccc3)CC2)[nH]c(=O)n1C1CCCCC1 | -27.9 | 49.0 | -0.6 | -1.2 | -3.1
COc1ccc(OC)c(NC(=O)CC2Oc3ccccc3NC2=O)c1 (stereo not given) | -3.4 | -10.9 | -2.5 | -1.2 | -6.9
O=C1N/C(=N\N=C\c2cccs2)SC1Cc1ccc(Cl)c(Cl)c1 (stereo not given) | -1.4 | 27.4 | -6.8 | 0.3 | 56.3*
CC(C)(C)C(=O)NC(Nc1cccc2cccnc12)C(Cl)(Cl)Cl (stereo not given) | 77.6* | / | -1.2 | 3.3 | 6.3
Cn1c(=O)c(C(=O)COC(=O)c2cc(-c3ccco3)nc3ccccc23)c(N)n(Cc2ccccc2)c1=O | 1.4 | 6.5 | 19.1* | 1.2 | 38.9
CCC(Sc1nc(C)cc(C)n1)C(=O)NC1=NN=C(c2ccc(C)cc2)CS1 (stereo not given) | 127.0* | 44.6 | 13.2 | 8.9 | 9.8
Cc1nc(N2CCCCC2)c2c(C)c(C(=O)Nc3cccc(C(F)(F)F)c3)sc2n1 | 27.0 | / | 3.7 | 5.8 | 42.8
NC(=O)CC(NC(=O)Cc1ccc(Br)cc1)c1ccc(NC2CCCC2)c([N+](=O)[O-])c1 (stereo not given) | -4.6 | 43.3 | 4.8 | 2.3 | 11.9
O=C(Cc1ccc(Cl)cc1)NN1C(=O)c2ccccc2C1=O | -7.6 | -3.6 | -0.3 | -1.0 | -4.8
CCOc1ccccc1NC(=O)c1nc(S(=O)(=O)Cc2ccccc2)ncc1Cl | / | / | -1.9 | 1.7 | 58.6*
CCOC(=O)N1CCN(C(=O)c2ccc3c(c2)NC(=O)/C(=C\c2cccc(C)c2)S3)CC1 | 10.3 | 32.8 | 6.0 | 4.5 | 92.3*
CCCC(=O)NC(=S)Nc1cccc(Cl)c1N1CCCCC1 | 0.5 | / | -2.4 | 1.2 | 100.9*
CC(=O)Nc1sc(NC(=O)c2ccc([N+](=O)[O-])cc2)nc1-c1cccs1 | 2.8 | -1.6 | -2.6 | -1.1 | 55.8*
O=C(Nc1ccccc1Cl)c1c(F)c(F)c(F)c(F)c1F | -3.9 | 14.9 | 0.1 | 0.9 | 1.4
CCOC(=O)c1sc(NC(=O)Nc2ccccc2Cl)cc1C | 42.0 | 93.7* | 3.8 | 4.8 | -11.3
CN(CCOc1ccccc1)C(=O)C1CCN(C(=O)c2ccc(F)cc2)CC1 | / | -0.4 | -3.5 | 1.0 | 10.9
Cc1nn(-c2ccccc2)c(Cl)c1C(=O)NCC1CCCO1 (stereo not given) | -2.2 | / | -2.2 | -3.1 | /
O=C1NC[C@@H](c2ccccc2)OC(=O)[C@@H](Cc2ccc(F)cc2)CC/C=C/C[C@H]1CC(=O)N(CCO)Cc1ccccc1 | 9.1 | 18.2 | / | / | /
